In PubChem BioAssay (NCI):
Compounds without any hit were thinned out: in the full panel of roughly 83,000, 20% have a hit.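 Testing used 96-well plates and a 48-hour single-concentration exposure. Example: -40 means 40% of the starting cells died.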 Calls of active or inactive are those of the source. How the source made its calls: active means growth percent below 10; inactive means the rest.

Each molecule was assayed on HOP-62 NSCLC (assay: NCI-60 one-dose screen, 48 h (100 = growth as untreated, 0 = no growth, -100 = all killed)). Settings: 10 µM unless noted.

| Compound | growth |
| --- | --- |
| O=c1[nH]n(C(=S)N/N=C/c2ccccc2Cl)c(=O)c2ccccc12 | -2.31% (active) |
| Cn1cc(-c2nnc(N)nc2-c2c[nH]c3ccc(F)cc23)c2cccnc21 | 49.2% (inactive) |
| CN1CCN(Cc2ccc(C(=O)Nc3cccc(C#Cc4cccc5[nH]nc(N)c45)c3)cc2C(F)(F)F)CC1 | -90.1% (active) |
| Cc1ccccc1[C@H]1C(C(=O)c2ccc(Cl)cc2)C2(N[C@@H]1c1ccccc1)C(=O)Nc1ccc(Br)cc12 (stereo partly drawn) | 31.6% (inactive) |
| N#Cc1c(-c2cccc(Cl)c2Cl)cc(-c2ccc3ccccc3c2)[nH]c1=O | 34.4% (inactive) |
| NS(=O)(=O)c1ccc(-n2cc(-c3cccc(NC(=O)c4cc(C(F)(F)F)cc(C(F)(F)F)c4)c3)nn2)cc1 | 15% (inactive) |
| COc1ccc(C(=O)/C=C/c2ccccc2Cl)cc1S(N)(=O)=O | 124% (inactive) |
| O=C(/C=C/c1cccc(OCc2ccc(F)cc2)c1)c1nc2ccccc2[nH]1 | 71.1% (inactive) |
| Cc1cc(=O)oc2cc(OCCCOc3ccc(/C=C/C(=O)Nc4ccccc4N)cc3)ccc12 | 16.7% (inactive) |
| S=C(Nc1ccc(OCc2nc3ccccc3[nH]2)cc1)NC1CCCCC1 | 95.1% (inactive) |
| N#Cc1c(-c2ccccc2Cl)cc(-c2c[nH]c3ccccc23)[nH]c1=O | 67.2% (inactive) |
| CC1=C(C(=O)OCc2ccccc2)C(c2c(O)cc(O)cc2O)n2c(nc3ccccc32)N1 (stereo not drawn) | 47.8% (inactive) |
| CCOc1ccc(-c2c(C#N)c(-c3ccc(Cl)cc3)nc3n[nH]c(-c4ccc(Cl)cc4)c23)cc1OC | 68.7% (inactive) |
| Cc1ccc(Cc2cnc(NC(=O)c3ccc(/C=C4\SC(=S)N(C)C4=O)cc3)s2)cc1 | 46.4% (inactive) |
| Cc1ccc(C(=O)CSc2nc3ccc(F)cc3c(=O)n2-c2ccc(Cl)cc2)cc1 | -17.1% (active) |
| C[C@H](Nc1nc(NCCc2ccccc2)nc2ccccc12)c1ccccc1 | -90.3% (active) |
| COc1cc(-c2ccc(/C=N/NC(=O)c3[nH]c4ccc(Br)cc4c3-c3ccccc3)s2)cc(OC)c1OC | 74.2% (inactive) |
| OCNc1ccc(-n2cnc3cc(-c4ccc(O)cc4)ccc32)cc1C(F)(F)F | 34.9% (inactive) |
| COc1cc(OC)cc(C(=O)Nc2cccc(-c3cn(-c4ccc(S(N)(=O)=O)cc4)nn3)c2)c1 | 6.62% (active) |

| Compound | growth |
| --- | --- |
| COc1ccc2[nH]c(O)c(N=NC(=O)COc3ccc(NC(=O)Nc4ccccc4)cc3)c2c1 | -6% (active) |
| Cc1ccc2c(N)c(C(=O)Nc3ccc(OC(F)(F)F)cc3)sc2n1 | 68.4% (inactive) |
| COc1cc(/C=C/C(=O)c2ccc(C)cc2)ccc1Oc1nc(Nc2ccc(F)cc2)nc(N(C)C)n1 | 86.4% (inactive) |
| N#Cc1c(NCc2ccccc2)n[nH]c1Nc1ccccc1 | 88.9% (inactive) |
| CC(C)c1sc(NC(=O)c2cc(NC(=O)c3cc(NC(=O)c4cscn4)cn3C)cn2C)nc1C(=O)NCCCN(C)C | 16.1% (inactive) |
| CCOc1ccc(C(=O)NC(=S)Nc2ccc(S(N)(=O)=O)cc2)cc1 | 102% [100 µM] (inactive) |
| Nc1cccc(SCc2cc3ccccc3[nH]c2=O)c1 | 42.7% (inactive) |
| CC1=C(C(=O)c2ccccc2)C(c2ccc(-n3cncn3)cc2)n2c(nc3ccccc32)N1 (stereo not drawn) | 71.5% (inactive) |
| O=C(c1ccc(OCCN2CCOCC2)cc1)C1[C@H](c2ccc(Cl)cc2)[C@@H](c2ccccc2)NC12C(=O)Nc1ccc(Cl)cc12 (stereo partly drawn) | 67.7% (inactive) |
| CCCCCCCCc1ccc(S(=O)(=O)Nc2ccc(CC)cc2C(=O)O)cc1 | 99.6% (inactive) |
| COc1cc2oc(-c3cccc(C(=O)Nc4cccc([N+](=O)[O-])c4)c3)cc(=O)c2c(OC)c1OC | -13.4% (active) |
| C=C1CC[C@@H]2[C@]3(C)COC(c4ccccc4)O[C@@H]3CC[C@@]2(C)[C@@H]1C/C=C1/C(=O)OCC1OC(C)=O (stereo partly drawn) | -27.7% (active) |
| C=C1CC[C@@H]2[C@]3(C)COC(c4cn[nH]c4-c4ccc(C)cc4)O[C@@H]3CC[C@@]2(C)[C@@H]1C/C=C1/C(=O)OCC1O (stereo partly drawn) | 27.4% (inactive) |
| CC(C)CSc1nc(NCCc2c[nH]c3ccccc23)c(C#N)c(-c2ccc(Cl)cc2)n1 | 49.3% (inactive) |
| NS(=O)(=O)c1ccc(-n2cc(-c3cccc(NC(=O)c4cc(Cl)cc(Cl)c4)c3)nn2)cc1 | 51.2% (inactive) |
| C=C1CCC2C3(C)COC(c4ccc(F)cc4)OC3CCC2(C)C1C/C=C1/C(=O)OCC1O (stereo not drawn) | -3.79% (active) |
| CCN1C(=O)/C(=N\N=C(/C)c2ccc3c(c2)Nc2ccccc2S3)c2cc(Cl)ccc21 | 92.9% (inactive) |
| N#Cc1c(-c2cccc3ccccc23)cc(-c2cccc(OCC(=O)O)c2)[nH]c1=O | 105% (inactive) |
| O=C(COc1ccc(NC(=O)Nc2ccccc2)cc1)N=Nc1c(O)[nH]c2ccc([N+](=O)[O-])cc12 | 24.5% (inactive) |
